Screening results (PubChem)
This is a sample that favours compounds with a hit; in the whole collection about 6.9% have one here.
NS3h inh CB: hepatitis C NS3 helicase inhibition, primary screen; NS3h Cy5-dT15 DNA binding, fluorescence polarization; inhibition, % at 100 µM; hit rate 1.6% among 16,000;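 active = inhibition above the average over every tested compound plus 3 SD, cut at about 40% in these data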
Cy5 interf NS3h: Cy5 fluorescence interference, HCV helicase counter-screen; Cy5-dT15 DNA with NS3h; actives lie on both sides; signal over control mean, under 1 quenches; fluorescence interference ratio at 100 µM; hit rate 6% among 16,000;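 active = compound fluorescence over control fluorescence at most 0.8, a quencher, or at least a set upper limit, an enhancer; inactive = ratio between 0.8 and the set upper limit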
Large screens that a line does not name were inactive.

O=C1/C(=C/c2ccccc2[N+](=O)[O-])SC(=S)N1c1cccc(C(F)(F)F)c1	Cy5 interf NS3h 0.76
O=C1c2cccc3cccc(c23)C(=O)N1/N=C\c1ccc(Br)cc1	none
Cc1cccc(-c2nc3cc(NC(=O)COc4ccccc4[N+](=O)[O-])ccc3o2)c1	Cy5 interf NS3h 0.52
COCCCNC(=O)C(=O)Nc1ccc(Cl)cc1C	none
Cc1ccc(/C=N\N=C2\NC(=O)C(C)S2)cc1 (stereo not given)	none
Cc1ccc(OCCNC(=O)Cc2cccc3ccccc23)cc1	none
O=C1NN(c2ccc(Br)cc2)C(=O)/C1=C\c1ccc(-c2cccc(C(=O)O)c2)o1	none
N#CCCn1cc(/C=C2\N=C(c3ccccc3)OC2=O)c(-c2ccc(Br)cc2)n1	none
Cn1cnc2cc(Nc3nnc(-c4ccccc4)c4ccccc34)ccc21	none
Cc1ccc(N=C(NO)c2ccc(Cl)cc2Cl)cc1	Cy5 interf NS3h 0.681
CCOC(=O)c1c(NC(=O)COc2c(C)cc(C)cc2C)sc(C(=O)Nc2ccccc2)c1C	none
O=C1C=CC(=O)N1c1ccc(Cc2ccc(N3C(=O)C=CC3=O)c(Cl)c2)cc1Cl	none
CCC(C)NCC(O)Cn1c2ccc(Cl)cc2c2cc(Cl)ccc21 (stereo not given)	Cy5 interf NS3h 0.773
Cc1ccc(OCC(=O)Nc2c(C)cccc2C(C)C)c(C(C)(C)C)c1	none
CN(C)CCNC(=O)c1ccc(F)cc1	none
CCOC(=O)c1ccccc1NC(=O)CN(c1ccc(C)cc1)S(C)(=O)=O	NS3h inh CB 42
COc1ccc2nc(SCC(=O)NCc3ccccc3)[nH]c2c1	none
O=C1N=c2ccccc2=C1c1sc(Nc2ccc(O)cc2)nc1O	Cy5 interf NS3h 0.63
COc1ccc(Cl)cc1NC(=O)c1nn2c(c1Cl)NC(c1cccs1)CC2C(F)(F)F (stereo not given)	none
CCn1c(-c2ccc(Cl)cc2Cl)n[nH]c1=S	none
CC(C)(C)NC(=O)CN(Cc1ccccc1)S(=O)(=O)c1ccc(Br)cc1	none
COC(=O)C1=C(N)Oc2n[nH]c(C)c2C1c1ccc(Br)cc1 (stereo not given)	none
O=C1NC(=O)/C(=C\c2ccc(Cl)cc2Cl)S1	none
CC(=O)Nc1ccc(NC(=O)c2ccc(C(F)(F)F)cc2)cc1	Cy5 interf NS3h 0.765
CCOC(=O)c1ccc(N2NC(=O)/C(=C/c3cccc(I)c3)C2=O)cc1	Cy5 interf NS3h 0.79
COc1ccccc1NC(=O)C(=O)NCCc1ccc(OC)c(OC)c1	none
O=C(Nc1ccccc1CO)c1ccc(I)cc1	none
Cc1cc(C)nc(N=C(N)Nc2ccccc2O)n1	none
O=C(CSCc1cccc(Br)c1)N=Nc1c(O)[nH]c2ccccc12	Cy5 interf NS3h 0.8
CC(=O)Nc1ccc(C(=O)NCc2ccccn2)cc1	none
Cc1cc(C(F)(F)F)nn1CC(=O)Nc1sc2c(c1C(N)=O)CCC(C)C2 (stereo not given)	Cy5 interf NS3h 0.75
Cc1ccc(N2C(=O)CC(N3CCN(Cc4ccccc4)CC3)C2=O)cc1 (stereo not given)	none
C=CCOC(=O)C1=C(C)NC(C)=C(C(=O)OCC=C)C1c1ccc(O)c(OCC)c1	none
COc1ccc(/C=C2\C(=O)ON=C2C)cc1	none
COc1cc(/C=C2\SC(N)=NC2=O)c([N+](=O)[O-])cc1OC	Cy5 interf NS3h 0.77
N/C(=N/OC(=O)c1ccc(I)cc1)c1cccnc1	none
CC1=NN(c2ccc(S(N)(=O)=O)cc2)C(=O)/C1=C\c1cccc(Br)c1	NS3h inh CB 42
Cc1ccc(-c2cc(C(F)(F)F)n3nc(C(=O)OC(C)C)cc3n2)cc1	none
CC(C)CNC(=O)c1ccc2c(c1)C(=O)N(CC(C)C)C2=O	none
COc1nc(N/N=C/c2ccc3c(c2)OCO3)nc(N2CCOCC2)n1	none
O=C(Nc1ccc(-c2nc3ncccc3o2)cc1)c1ccc(-c2cccc(Cl)c2)o1	Cy5 interf NS3h 1.2
CC1CC(Nc2ccccc2)c2ccccc2N1C(=O)COc1ccc(Cl)cc1 (stereo not given)	none
N#Cc1ccc2c(c1)nc1c3cccc4cccc(c(=O)n21)c43	Cy5 interf NS3h 0.65
O=C(Nc1ccc(Cl)cc1)Nc1nnc(-c2cccc(F)c2)s1	none
Cc1nc2cc(-c3ccccc3Cl)[nH]n2c(=O)c1Cl	none
Cc1ccc(N=Cc2c(C)[nH]c3ccccc23)cc1I	none
C=CCN1C(=O)/C(=C\c2ccc(Br)c([N+](=O)[O-])c2)SC1=S	Cy5 interf NS3h 0.65
CCOC(=O)c1sc(NC(=O)c2ccc(OCC)c(Cl)c2)nc1C	NS3h inh CB 57
Cc1ccc(N(CC(=O)Nc2ccccc2Cl)S(=O)(=O)c2ccc(F)cc2)cc1	none
O=C(/C=C/c1ccc(-c2cccc([N+](=O)[O-])c2)o1)c1cccs1	none
O=C(NC(NC(=S)Nc1cccc2ccccc12)C(Cl)(Cl)Cl)c1ccccc1 (stereo not given)	none
Cc1cccc(C(=O)Oc2ccc(/C=C3/SC(=S)N(c4ccccc4)C3=O)cc2)c1	none
COc1ccc(C2=N/C(=C/c3ccc([N+](=O)[O-])cc3)C(=O)N2c2ccc(O)cc2)cc1	Cy5 interf NS3h 0.79
COC(=O)C1=C(C)N=c2s/c(=C\c3ccc(F)cc3)c(=O)n2C1c1ccccc1 (stereo not given)	none
COc1ccc(OC)c(NC(=O)c2cccc(Cl)c2Cl)c1	none
O=C(CCc1ccccc1)NC1CCCCC1Cc1ccco1 (stereo not given)	none
CCOc1cc(OCC)cc(C(=O)Nc2ccc(C(C)=O)cc2)c1	none
Cc1ccccc1NC(=S)NCCOc1ccccc1Cc1ccccc1	Cy5 interf NS3h 0.6
COc1ccc(N2CCSC2C(=O)c2ccccc2)cc1 (stereo not given)	none
C=CCN1C(=O)/C(=C\c2ccccc2OCc2cccc3ccccc23)SC1=S	none
COc1ccc(NC(=O)/C(=C/c2ccccc2Cl)NC(=O)c2ccc(C)cc2)cc1	none
CC(=O)NC1=NC(=O)/C(=C/c2cc(Cl)ccc2OCc2c(F)cccc2Cl)S1	Cy5 interf NS3h 0.77
O=C(c1cc(F)c(F)cc1Cl)N1CCN(c2ccc([N+](=O)[O-])c(N3CCCC3)c2)CC1	Cy5 interf NS3h 0.67
C/C(=N/NC(N)=O)C1CC1(C)C(C)(C)C (stereo not given)	NS3h inh CB 44
Cc1cccc(/C=N\N2CCN(c3ccccc3)CC2)c1	none
COc1ccc(C2C(=C(O)c3ccccc3)C(=O)C(=O)N2c2cccnc2)cc1OC (stereo not given)	none
COc1ccc(C(O)(CNCc2ccccc2)c2ccc(Br)cc2)cc1 (stereo not given)	Cy5 interf NS3h 0.73
CCOc1c(Br)cc(/C=C(\C#N)c2nn(-c3ccccc3)c(N)c2C#N)cc1OC	none
O=C(Nc1ccc(-c2ccc([N+](=O)[O-])cc2)cc1)c1cccs1	none
O=C(c1cc2n(n1)C(C(F)(F)F)CC(c1ccc(F)cc1)N2)N1CCCC1 (stereo not given)	Cy5 interf NS3h 0.75
CC1(C)CC(=O)C2=C(C1)c1c(ccc3ccccc13)NC2c1ccccc1F (stereo not given)	Cy5 interf NS3h 0.747
COC(=O)c1ccccc1NC(=O)CN(c1ccc(C)cc1)S(C)(=O)=O	none
COC(=O)c1c(C)oc2cc(Br)c(OCC(=O)OC(C)(C)C)cc12	none
Cc1nnc(Nc2ccc3c(c2)ncn3C)c2ccccc12	Cy5 interf NS3h 1.21
COC(=O)c1cc(C(=O)NC2CCSC2=O)cc([N+](=O)[O-])c1 (stereo not given)	none
